Bioassay records as filed in PubChem.
RN4220 kill – growth inhibition of S. aureus RN4220, primary screen, OD600 | inhibition, % (no concentration beside the values) | 16 h | actives 0.33% (n = 330,000); in the data active = inhibition above about 85%;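 note: plate controls were untreated cells for no effect and reference antibiotic for full effect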
Sa ugtP lethal – growth inhibition of ugtP-null S. aureus, primary screen, RN4220 ugtP deletion, OD600; 16 h; growth inhibition, % (no concentration beside the values); actives 0.54% (n = 330,000); AID 1259309, 2017; in the data active = growth inhibition above about 68%;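 note: plate controls were untreated wells for no effect and antibiotic for full effect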
PfHsp40 yeast – rescue of yeast from PfHsp40 toxicity, primary screen, S. cerevisiae, ATP luminescence; S. cerevisiae expressing PfHsp40, growth rescue; growth rescue, % at 12.5 µM; actives 0.68% (n = 340,000); in the data active = growth rescue above about 28%, passing the limit was not always enough;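 note: yeast W303a lacking pdr1 and pdr3 grown in galactose medium; growth measured after three days at 30 °C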
CCHF vOTU inh-1 – CCHFV vOTU protease inhibitors, primary screen, biochemical, Pep-AMC substrate, fluorescence. AID 651958, 2012. Crimean-Congo hemorrhagic fever virus L polyprotein viral ovarian tumor (vOTU) protease …. actives 0.55% (n = 370,000). inhibition, % at 11.5 µM; note: 0% = vehicle wells with enzyme and 100% = no enzyme wells
BJeLR viability – MLPCN primary cell-based screen for lethality selective to Ras in HRASV12 cells; BJeLR (HRASV12) viability, CellTiter-Glo ATP luminescence, 48 h; inhibition, % (test concentration not listed); actives 0.17% (n = 300,000); AID 1554, 2009; in the data active = inhibition above about 50%
CCHF vOTU inh-2 – CCHFV vOTU protease inhibitors, confirmation, biochemical, Pep-AMC substrate, fluorescence | shares compounds with CCHF vOTU inh-1 | Recombinant CCHFV vOTU | inhibition, % at 11.5 µM | actives 17% (n = 1,900) | AID 686976, 2013
Starred values were filed as active, the others as inactive; . = no result given. A selection: hits, their analogues and other compounds. The true share with any hit is near 1.6%. Cut-off read from the data, not from the text of the source, unless noted: active = inhibition above about 30%; inactive = the rest.

SMILES	RN4220 kill	Sa ugtP lethal	PfHsp40 yeast	CCHF vOTU inh-1	BJeLR viability	CCHF vOTU inh-2
Cc1cccc(-c2cc3c(N=O)c4ccccc4c-3n[nH]2)c1	.	.	0.7	0.9	16.7	.
O=C(Cn1cnc2ccccc2c1=O)NCCC(=O)Nc1ccc(F)cc1	1.6	6.4	1.9	55.9*	-6.7	-15.5
CC1CC1C(=O)N1CCN(S(=O)(=O)c2cc(C(F)(F)F)cc(C(F)(F)F)c2)CC1 (stereo not drawn)	86.5*	96.1*	-1.1	30.1*	.	-10.8
COC(=O)C1=C(C)N(Cc2ccccc2)C(=O)NC1c1ccc(Br)cc1 (stereo not drawn)	2.9	10.9	.	.	.	.
COC(=O)c1ccc(-c2nc3cc(Cl)c(N)cc3s2)cc1	-0.6	1.3	-0.5	42.9*	11.8	-4.6
O=C(Nc1cccc(Cl)c1)c1cccc(Oc2ccc([N+](=O)[O-])cc2Cl)c1	-12.0	-21.7	-0.8	3.9	2.5	.
Cc1nnc(N/N=C\c2ccc(-c3cccc(C(=O)O)c3)o2)n1N	.	.	-1.8	72.9*	-9.3	-24.6
CCCCCCn1c(=O)n2n(c1=O)C[C@]1(OC(=O)NCC3CCCCC3)CN(S(=O)(=O)c3ccc(C)cc3)C[C@]1(O)C2	.	.	.	32.5*	.	7.8
Cc1nnc(N/N=C/c2ccc(Br)cc2)n1N	.	.	0.3	94.2*	-4.5	-12.9
O=C1C(Cl)=C(NCc2cccnc2)C(=O)c2ccccc21	72.3	81.6	-1.2	70.0*	16.7	62.0*
O=C(N=C1c2ccccc2CN1c1ccccc1)c1cccc([N+](=O)[O-])c1	7.2	8.8	1.6	29.5*	1.2	-12.3
CCN(C(=S)NC(=O)c1ccco1)c1cccc2ccccc12	2.4	2.8	0.4	46.1*	.	-44.0
CCOC(=O)C(=NNc1cc(Cl)ccc1Cl)N1CCN(CC)CC1	-1.3	1.8	.	.	.	.
Cc1cc(OCC(=O)NNC(=S)NC(=O)c2ccc(Br)o2)ccc1Cl	70.3	74.0	4.8	35.8*	.	-14.0
CCOC(=O)NC(=O)C(C#N)=CNc1sccc1C(=O)OC	4.2	0.2	.	.	.	.
C[C@H]1O[C@@H](O[C@H]2[C@@H](O)C[C@H](O[C@H]3[C@@H](O)C[C@H](O[C@H]4CC[C@@]5(C)[C@H](CC[C@@H]6[C@@H]5C[C@@H](O)[C@]5(C)[C@@H](C7=CC(=O)OC7)CC[C@]65O)C4)O[C@@H]3C)O[C@@H]2C)C[C@H](O)[C@@H]1O	.	.	1.0	3.0	102.0*	.
COc1ccc(OC)c(S(=O)(=O)Nc2cccc3ccccc23)c1	4.5	-4.1	.	-7.5	-2.2	.
CCN(CC)CCCNC1=C(Cl)C(=O)c2ccccc2C1=O	25.7	0.5	-2.3	55.9*	-2.3	56.2*
CCOc1ccc2c(c1)C(C)=CC(C)(C)N2	.	.	-2.6	39.6*	.	-104.6
O=C(CCl)N(c1ccc(Cl)cc1)c1c[nH]c2ccccc12	89.9*	97.3*	0.0	5.6	16.8	.
Cc1nn(-c2ccccc2)c(C)c1C=CC(=O)OC(C)C(N)=O (stereo not drawn)	1.5	-7.1	.	.	.	.
O=C(NC1CCCCC1)C(c1cccnc1)N(C(=O)CCl)c1ccc(F)cc1 (stereo not drawn)	5.2	2.1	0.6	-3.0	50.0	.
COc1ccc(C=C2C(=O)N=C3SCCN23)cc1	-2.9	-4.3	.	.	.	.
Cc1c(C(=O)O)cccc1-c1ccc(C=O)o1	4.5	2.3	0.9	36.4*	6.5	-18.9
Nc1ccc(N=Nc2ccc(O)cc2)c(N)n1	.	.	2.1	38.4*	.	7.0
SMILES	RN4220 kill	Sa ugtP lethal	PfHsp40 yeast	CCHF vOTU inh-1	BJeLR viability	CCHF vOTU inh-2
CCCCCCCCN1C(=O)[C@H](CC(=O)N2CCN(C(=O)c3ccco3)CC2)C[C@@]2(C(=O)OC)CCCCC=C12	.	.	.	30.1*	.	-2.4
C#Cc1ccc(C2C=C(C(=O)Nc3ccccc3)OC(OCc3ccc(CO)cc3)C2)cc1 (stereo not drawn)	3.4	4.8	.	.	.	.
CCCCCCCCN1C(=O)[C@H](CC(=O)NCC2CCCCC2)C[C@@]2(C(=O)OC)CC(C)(C)CC=C12	.	.	.	25.9	.	.
COCC(=O)Oc1c(S(=O)(=O)c2ccc(C)cc2)c(C)nn1-c1ccccc1	6.5	14.2	157.3*	0.3	2.0	.
Nc1ccc(S(=O)(=O)Nc2cnc3c(Cl)cccc3n2)cc1	.	.	0.6	2.0	.	.
COc1cc(C(N)=O)ccc1OCc1ccccc1	1.3	3.0	-0.9	29.9*	-1.8	-27.0
O=C1C2=C(c3ccccc31)[N+](=O)C1CCCCC1N2[O-] (stereo not drawn)	2.1	7.1	0.4	56.7*	-8.8	28.9
CCCCCCCC/C=C\CCCCCCCC(=O)NCCc1ccc(O)c(O)c1	.	.	19.7	30.5*	.	26.6
CC(C)CC(NC(=O)c1nc[nH]c1C(=O)NC(CCCCN)C(=O)OC(C)(C)C)C(=O)OC(C)(C)C (stereo not drawn)	2.3	-6.5	.	.	.	.
O=C(O)C1=CC(C2CCCCC2)CC(OCc2ccc(CO)cc2)O1 (stereo not drawn)	10.0	2.5	.	.	.	.
CCSc1ncc(/C=N/Nc2ccc([N+](=O)[O-])cc2)n1C	.	.	0.0	3.2	0.0	.
Nc1nc(Nc2ccc(Cl)cc2)n[nH]1	-2.0	9.7	-1.3	0.6	3.4	.
CCCCn1c(NC(=O)c2ccccc2)c(C#N)c2nc3ccccc3nc21	54.1	38.0	-1.0	121.0*	.	90.0*
CC(C)c1ccc(NC(=S)Nc2ccc(OC(F)(F)F)cc2)cc1	2.1	-17.8	-2.5	-6.3	4.5	.
CC(C)C(C(=O)N1CCN(C(=O)OC(C)(C)C)CC1)n1cc(-c2cn(C(C)C(=O)N3CCN(C(=O)OC(C)(C)C)CC3)nn2)nn1 (stereo not drawn)	2.4	3.1	.	.	.	.
CCOC(=O)c1cc2c(ccn2C)n1Cc1ccccc1Cl	-7.3	-4.9	-2.1	1.9	25.1	.
Cc1cc(C)nc(SC2=CS(=O)(=O)c3ccccc32)n1	5.9	-2.5	0.4	-3.6	-18.6	.
